Rows were chosen to be rich in hits. Some 0.42% of all compounds tested hit in one or more screens of this group.
CatB mixtures: inhibitors of human cathepsin B in compound mixtures; P07858; Purified cathepsin B, AMC dipeptide fluorescence; inhibition, %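 (ten-compound pools at 5 µM per compound and 50 µM total)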; hit rate 0.06% among 62,000; in the data active = inhibition above about 22%, passing the limit was not always enough;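 also: 0% = enzyme without compound and 100% = no enzyme blank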
CatB block: inhibitors of human cathepsin B; P07858; purified cathepsin B, fluorogenic substrate, fluorescence; inhibition, %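 (tested at 10 µM)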; hit rate 0.1% among 63,000; AID 453; in the data active = inhibition above about 21%;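 also: 0% = enzyme with no compound and 100% = no enzyme blank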
CatL block: blocks human cathepsin L protease activity. P07711. purified cathepsin L, fluorogenic substrate, fluorescence. inhibition, %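 (tested at 10 µM)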. hit rate 0.17% among 58,000. AID 460; in the data active = inhibition above about 45%;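 also: 0% = enzyme with no compound and 100% = no enzyme blank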
Target sequence (P07711 114-288 limits assumed): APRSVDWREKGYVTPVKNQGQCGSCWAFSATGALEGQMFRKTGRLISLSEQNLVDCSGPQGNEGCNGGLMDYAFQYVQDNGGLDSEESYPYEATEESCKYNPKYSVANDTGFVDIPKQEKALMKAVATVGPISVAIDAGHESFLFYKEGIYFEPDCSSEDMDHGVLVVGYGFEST
Target sequence (P07711 292-333 limits assumed): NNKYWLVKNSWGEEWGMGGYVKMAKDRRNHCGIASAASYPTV
WNV NS2B-NS3 inh: WNV NS2B-NS3 proteinase inhibition; hit rate 0.18% among 65,000; WNV NS2B-NS3 protease, fluorogenic substrate Ex360/Em465; active compounds read low; P06935; AID 577; z-score (concentration not given with the values); in the data active = z-score below about -3
CatS inh: human cathepsin S inhibition; P25774; recombinant cathepsin S, AMC dipeptide fluorescence, pooled mixtures; inhibition, %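 (tested at 5 µM per compound within 10-compound mixtures)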; hit rate 0.06% among 62,000; AID 501; in the data active = inhibition above about 32%, passing the limit was not always enough;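 also: 0% = enzyme without compound and 100% = blank without enzyme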
The depositor's hits bear a star; ? = inconclusive; / = not tested or not shown.

SMILES	CatB mixtures	CatB block	CatL block	WNV NS2B-NS3 inh	CatS inh
CCCn1c(SCC(=O)Nc2ccc3c(c2)OCCO3)nnc1-c1ccco1	3	5	-5	-3.9*	0
CCSc1nc2ccccc2n1CC(=O)N1CCCCC1	49	1	56*	0.91	55
Cc1ccc(NC(=O)C2C3CC4OC(=O)C2C4C3)cc1Cl (centres undefined)	-5	-4	-4	-6.4*	-18
CC(C)NC(=O)C1CCN(C(=O)c2cc3sccc3n2Cc2ccc(F)cc2)CC1	3	0	-4	-0.19	-3
CCOC(=O)Cc1csc(NS(=O)(=O)c2ccc3c4c(cccc24)C(=O)N3CC)n1	-1	5	2	-0.34	55*
CC(C)C(c1nnnn1C1CCCC1)N1CCCc2ccccc21 (centres undefined)	5	10	14	0.54	32*
CCCCc1c(C)nn(-c2nnc3c4ccccc4n(C)c3n2)c1C	/	0	94*	0.45	/
CCC(C(=O)O)n1nnc(-c2ccc(-c3ccc(OC)cc3)cc2)n1 (centres undefined)	0	-3	66*	0.39	4
Nc1nonc1C(=O)NCCNCc1cc(Br)ccc1OCc1ccccc1F	24	12	12	0.31	5
CCCCN(CC)CCNC(=O)C1c2cc(OC)c(OC)cc2C(=O)N2CCc3ccccc3C12 (centres undefined)	-2	5	20	-1.5	2
CC(C)(C)C(=O)Oc1cc(N)n(S(=O)(=O)c2ccccc2)n1	7	9	18	-0.63	25
CC(=O)NCc1cn2c(C)csc2n1	3	-6	/	-0.72	6
CC(=NCc1ccco1)c1c(C)[nH]n(-c2nc3ccccc3s2)c1=O	-6	-2	-1	0.84	46*
COc1ccc(N(CC(=O)NC2CCCCC2)S(=O)(=O)c2cccnc2)cc1	-1	2	-1	-0.31	-2
O=C(Nc1ccc2c(c1)OCO2)C1CCN(Cc2cnn(-c3ccccc3)c2-n2cccc2)CC1	6	1	4	1.2	8
O=c1c2ccccc2nc2n1CCN2Cc1ccc(Cl)cc1	-1	7	4	-0.23	6
CCN1CCN(CNC(=O)c2cnccn2)CC1	-5	3	/	-4.8*	0
Cn1c(C(=O)NCCN2CCN(c3ccccc3F)CC2)cc2c(=O)n(C)c3ccccc3c21	8	-3	30	-0.31	39
COc1ccc2nc(/N=C\N(C)C)sc2c1	1	41*	14	0.2	7
O=C(CCCc1cccs1)Nc1nc2c(s1)CCCC2	7	-2	48*	-0.21	7
CN(CC(=O)Nc1ccc(Cl)cc1)CC(=O)Nc1cc(Cl)ccc1C#N	18	1	-6	-0.67	-6
CCN1CCN(C(=O)C2c3cc(OC)c(OC)cc3C(=O)N3CCc4ccccc4C23)CC1 (centres undefined)	2	2	10	-3.2*	-5
Cc1ccc(S(=O)(=O)NCCC(=O)NCCN2CCCCCC2)cc1	5	-3	64*	1.1	23
O=C(OC(C(=O)NCc1cccs1)c1ccccn1)c1cccs1 (centres undefined)	28*	35*	19	-0.71	5
COc1ccc(S(=O)(=O)n2nc(OC(=O)c3ccc(C)cc3)cc2N)cc1	32*	49*	-3	-0.72	-5
SMILES	CatB mixtures	CatB block	CatL block	WNV NS2B-NS3 inh	CatS inh
CCN1C(=O)c2cccc3c(S(=O)(=O)Nc4c(C)n(C)n(-c5ccccc5)c4=O)ccc1c23	6	3	-1	-0.95	-6
CCOc1ccc(C2CC(=O)NC(SC)=C2C#N)cc1 (centres undefined)	1	-1	8	0.72	3
Cc1cc(NC(=O)CN2CCc3ccccc3C2)nc2c1c(=O)oc1ccccc12	0	7	20	0.22	43
CCn1c(=O)c(C2=NS(=O)(=O)c3ccccc3N2)c(O)c2ccccc21	9	9	9	0.48	20
COc1ccc(OC)c(NS(=O)(=O)Cc2ccccc2)c1	2	12	73*	-0.38	7
CCOC(=O)c1ccccc1NC(=O)CSc1nc2ccccc2n1CC(=O)N1CCCC1	5	0	19	-0.53	8
CN(C1CCCCC1)S(=O)(=O)c1ccc(Cl)c(C(=O)O)c1	1	7	48*	0.99	17
CC(C)OC(=O)c1ccc(NC(=O)C2C3CC4OC(=O)C2C4C3)cc1 (centres undefined)	2	2	-1	1.5	6
NC(=O)NC1CCCc2c1[nH]c1ccc(Cl)cc21 (centres undefined)	1	1	-2	-3*	4
C=CCSC1=C(C#N)C(c2ccc(OCC)cc2)CC(=O)N1 (centres undefined)	-4	2	102*	0.35	?

High-throughput results deposited in PubChem by several laboratories.
